Here are results for 8 compounds from PubChem BioAssay (Tox21).

Assay [1] can be described thus: qHTS assay to identify small molecule agonists of the hypoxia (HIF-1) signaling pathway - cell viability counter screen (AID 1224844; calls by dose curve; further: nearly all actives have a fitted effect of over 50% in size). As to conditions: HRE-bla ME-180 viability, CellTiter-Glo luminescence, 17 h; series mostly up to 76.8 µM. The gist of the method:
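Cytotoxicity was measured in parallel with the HRE-driven beta-lactamase readout: after 17 hrs of compound exposure at 37C, HRE-bla ME-180 cells received CellTiter-Glo and luminescence was recorded 30 min later.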

Assay [2] can be described thus: qHTS assay to identify small molecule agonists of H2AX (AID 1224845; active means well fitted activation curve with a large enough effect in the signal ratio in the repeat runs, not every such curve was filed as active; the % refers to the signal ratio). As to conditions: CHO-K1 phospho-H2AX Ser139 HTRF, 3 h; series mostly up to 154 µM. An outline of the steps:
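Wild-type CHO-K1 cells, plated overnight, exposed 3hr at 37C to 15 concentrations (0.76% DMSO final). Lysed, then HTRF anti-pH2AX (S139) cryptate and anti-H2AX-d2 antibodies, 24 hr room temperature; 665/620 nm emission read.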
(Quantitative high-throughput screening tests each substance at several concentrations.)

Assay [3] in a line: qHTS assay to identify small molecule agonists of the hypoxia (HIF-1) signaling pathway (AID 1224846; active means well fitted activation curve with a large enough effect in the signal ratio in the repeat runs, not every such curve was filed as active; the % refers to the signal ratio). As to conditions: HRE-bla ME-180 cells, beta-lactamase ratio, 17 h; series mostly up to 76.8 µM. An outline of the steps:
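Compounds from the Tox21 10K library, dissolved in DMSO, are tested for induction of a hypoxia response element–controlled beta-lactamase reporter in ME-180 cells. Exposure lasts 17 hrs at 37C after a 5 hr settling period, followed by CCF4-AM FRET substrate.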

Assay [4] can be described thus: qHTS RealTime-Glo MT Cell Viability Assay in HepG2 cells - 24 hour (AID 1224867). Further: nearly all actives have a fitted effect of over 50% in size. As to conditions: RealTime-Glo luminescence; series mostly up to 76.8 µM. The gist of the method: (§1)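 Cells + NanoLuc/prosubstrate dispensed (600 cells/well) → 5 h at 37 C/5% CO2 → compounds in DMSO transferred → 40 h incubation at 37 C, luminescence read at 0, 8, 16, 24, 32, 40 h.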
A short description of assay [5]: A CellTox Green Cytotoxicity Assay to monitor cytotoxicity in HEK293 cells - 0 hour (AID 1224869). Further: nearly all actives have a fitted effect of over 50% in size. As to conditions: CellTox Green fluorescence; series mostly up to 76.8 µM. An outline of the steps: (§2)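 Cells (HEK293, 600/well) and dye reagent are dispensed together. After 5 h at 37 C, 23 nL compound is pinned in. Plates stay at 37 C for 40 h with fluorescence read at 0h, 8h, 16h, 24h, 32h and 40h.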

A short description of assay [6]: qHTS RealTime-Glo MT Cell Viability Assay in HepG2 cells - 40 hour (AID 1224870). Further: nearly all actives have a fitted effect of over 50% in size. As to conditions: RealTime-Glo luminescence; series mostly up to 76.8 µM. The gist of the method: (§3)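 HepG2 cells (600/well) mixed with RealTime-Glo MT reagent, settled 5 h at 37 C/5% CO2 before compound addition. Nonlytic NanoLuc luminescence from viable-cell prosubstrate reduction read repeatedly during 40 h treatment at 37 C.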

The nature of assay [7]: qHTS RealTime-Glo MT Cell Viability Assay in HepG2 cells - 8 hour (AID 1224873). Further: nearly all actives have a fitted effect of over 55% in size. Further: potency means the concentration at half of the fitted maximal effect. As to conditions: RealTime-Glo luminescence; series mostly up to 76.8 µM. The gist of the method:
as §3

Assay [8] in a line: A CellTox Green Cytotoxicity Assay to monitor cytotoxicity in HEK293 cells - 24 hour (AID 1224875). Further: nearly all actives have a fitted effect of over 45% in size. As to conditions: CellTox Green fluorescence; series mostly up to 76.8 µM. The gist of the method:
as §2

Assay [9] can be described thus: A CellTox Green Cytotoxicity Assay to monitor cytotoxicity in HepG2 cells - 16 hour (AID 1224876). Further: nearly all actives have a fitted effect of over 45% in size. As to conditions: CellTox Green fluorescence; series mostly up to 76.8 µM. An outline of the steps: (§4)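 Cells and non-lytic dye reagent are dispensed together (600 HepG2 cells/well) and incubated 5 h before DMSO compound transfer. Kinetic fluorescence is then recorded in the same wells during 40 h at 37 C.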

Assay [10] is described as follows: qHTS RealTime-Glo MT Cell Viability Assay in HepG2 cells - 32 hour (AID 1224877). Further: nearly all actives have a fitted effect of over 55% in size. The settings on record: RealTime-Glo luminescence; series mostly up to 76.8 µM. An outline of the steps:
as §1

The nature of assay [11]: A CellTox Green Cytotoxicity Assay to monitor cytotoxicity in HepG2 cells - 24 hour (AID 1224878). Further: nearly all actives have a fitted effect of over 45% in size. Further: potency means the concentration at half of the fitted maximal effect. The settings on record: CellTox Green fluorescence; series mostly up to 76.8 µM. An outline of the steps:
as §4

The nature of assay [12]: A CellTox Green Cytotoxicity Assay to monitor cytotoxicity in HepG2 cells - 40 hour (AID 1224879). Further: nearly all actives have a fitted effect of over 40% in size. Further: potency means the concentration at half of the fitted maximal effect. As to conditions: CellTox Green fluorescence; series mostly up to 76.8 µM. An outline of the steps:
as §4

The nature of assay [13]: qHTS RealTime-Glo MT Cell Viability Assay in HEK293 cells - 0 hour (AID 1224880). Further: top concentration of the series differs between compounds; nearly all actives have a fitted effect of over 45% in size. As to conditions: RealTime-Glo luminescence; series mostly up to 76.8 µM. The gist of the method:
(§5)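 Real-time viability in HEK293: signal arises when living cells convert a prosubstrate for NanoLuc in the medium, so luminescence tracks viable cell number. Compound (23 nL, DMSO) added 5 h post-seeding; kinetic reads at 0–40 h, 37 C.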

The nature of assay [14]: qHTS assay to identify small molecule agonists of H2AX - cell viability counter screen (AID 1224847; calls by dose curve; further: top concentration of the series differs between compounds; nearly all actives have a fitted effect of over 30% in size). As to conditions: CHO-K1 viability, CellTiter-Glo luminescence, 3 h; series mostly up to 154 µM. An outline of the steps:
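CHO-K1 wt, 1000 cells/well, o/n 37C; cpds 15 conc, 3 h 37C, 0.76% DMSO; CellTiter-Glo, 30 min RT, luminescence.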

The nature of assay [15]: qHTS assay to identify small molecule antagonists of the estrogen related receptor (ERR) signaling pathway from Tox21 library (AID 1224848). Further: nearly all actives have a fitted effect of over 50% in size. The settings on record: ERR reporter cell line, luciferase antagonist mode, 18 h; series mostly up to 92.4 µM. An outline of the steps: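 Quantitative high-throughput format: ERR reporter cells (2,000/well) pre-incubated 6 h, treated 18 h at 37 C with compounds in DMSO alongside positive and negative controls, then read by ONE-Glo luminescence.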

A short description of assay [16]: qHTS assay to identify small molecule agonists of the estrogen related receptor (ERR) signaling pathway from Tox21 library (AID 1224849; calls by dose curve; further: nearly all actives have a fitted effect of over 15% in size). As to conditions: ERR reporter cell line, ONE-Glo luciferase, 18 h. The gist of the method:
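Cells carrying the ERR reporter were plated and allowed to settle for 6 h, exposed to library compounds for 18 h at 37 C, then lysed with ONE-Glo and luminescence measured.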

Assay [17] is described as follows: A CellTox Green Cytotoxicity Assay to monitor cytotoxicity in HEK293 cells - 40 hour (AID 1224871). Further: nearly all actives have a fitted effect of over 45% in size. As to conditions: CellTox Green fluorescence; series mostly up to 76.8 µM. The gist of the method:
as §2

The nature of assay [18]: qHTS RealTime-Glo MT Cell Viability Assay in HEK293 cells - 32 hour (AID 1224868). As to conditions: RealTime-Glo luminescence; series mostly up to 76.8 µM. An outline of the steps:
(§6)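 Tox21 10K qHTS, HEK293, 600 cells/well, RealTime-Glo reagent co-dispensed with cells; 5 h preincubation, compound by pintool, 37 C, luminescence at 0–40 h.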

The nature of assay [19]: qHTS RealTime-Glo MT Cell Viability Assay in HEK293 cells - 16 hour (AID 1224872). As to conditions: RealTime-Glo luminescence; series mostly up to 76.8 µM. The gist of the method:
as §6

The nature of assay [20]: qHTS RealTime-Glo MT Cell Viability Assay in HEK293 cells - 40 hour (AID 1224874). Further: nearly all actives have a fitted effect of over 50% in size. As to conditions: RealTime-Glo luminescence; max response: stronger effect = lower value. An outline of the steps: as §5

Values joined by “and” are separate entries in the source; they are usually repeats but may differ in a detail not shown here. Identical values can stand only once. Records with an inconclusive call do not appear. Some structures have more than one record in an assay (separate samples or runs), and their calls can disagree. Active and inactive are the calls of the source. Unless noted, the call rests on the fitted dose curve; in most records, active means well fitted curve in the direction sought with a large enough effect in the repeat runs; inconclusive means weak or mixed curves; inactive means no such curve, though single readings can be large; an effect the other way counts as inactive or inconclusive.
On the % scale 0 is the no-effect control and ±100 the full control effect.

`CCCCCCCCCCn1cc[n+](C)c1`: the Potency entry in [1], in assay [2], in assay [4], in [5], in [6] and in [7] was “inactive” throughout. In addition, the Potency result in assay [8], in assay [9] and in assay [10] was “inactive” in each case. In addition, the outcome in assay [3] and in assay [13] was inactive. The Potency in assay [11] was 44.1 µM (active) and inactive; in assay [12], 44.1 µM (active) and 48.9 µM (active).
Regarding `O=P1(N(CCCl)CCCl)NCCCO1` (centres undefined), the Potency entry in [1], in [2], in assay [14], in assay [15], in assay [4] and in [5] was “inactive” each time. The Potency result in assay [6], in assay [17], in assay [7], in assay [8], in assay [9] and in assay [10] was “inactive” in each case. In addition, the Potency entry in assay [11] and in [12] was “inactive” throughout. Also, the activity change, positive = activation in assay [16] (at 42.5 µM (top of the series)) is -7.16% (inactive); in [16] (at 92.4 µM (top of the series)), -1.25% (inactive) and 0.0597% (inactive). Further, the result in assay [13] was inactive.
Turning to `CCCCCCCCCCCCn1cc[n+](C)c1`, the Potency result in [2] and in [5] was “inactive” each time. The outcome in assay [3] and in assay [13] was inactive. Also, the Potency in [7] was 49.4 µM (active) and inactive.
In the case of `CCCC[n+]1ccccc1`, the Potency entry in assay [1], in assay [2], in assay [4], in assay [5], in assay [6] and in assay [17] was “inactive” in each case. Also, the Potency result in [7], in [8], in [9], in assay [10], in [11] and in assay [12] was “inactive” throughout. In addition, the outcome in [3] and in [13] was inactive.
For the compound `COP(=O)(OC)OC=C(Cl)Cl`, the Potency result in assay [1], in [2], in [4], in [18], in assay [5] and in assay [6] was “inactive” in each case. The Potency result in assay [17], in assay [7], in [8], in [9], in assay [10] and in assay [11] was “inactive” in each case. Besides, the Potency entry in [12] was “inactive”. The result in [3] and in assay [13] was inactive.
In the case of `O=C(O)CC(O)(CC(=O)O)C(=O)O`, the Potency entry in assay [1], in assay [2], in assay [4], in [5], in assay [6] and in assay [17] was “inactive” each time. In addition, the Potency entry in [19], in assay [7], in assay [8], in assay [9], in assay [10] and in [11] was “inactive” in each case. Also, in assay [12], the Potency entry is “inactive”. Besides, in assay [13], the compound was classed as inactive.
Consider `CC(=O)O`, for which the Potency result in [1], in assay [2], in assay [4], in assay [5], in assay [6] and in assay [17] was “inactive” in each case. Moreover, the Potency result in assay [19], in [7], in assay [8], in [9], in [10] and in assay [11] was “inactive” throughout. In addition, the Potency result in assay [12] is “inactive”. Also, the outcome in assay [3] and in assay [13] was inactive.
Take `O=C(O)C(Cl)Cl`: the Potency entry in assay [1], in assay [2], in assay [4], in [5], in assay [6] and in [17] was “inactive” in each case. Moreover, the Potency entry in [19], in assay [7], in assay [8], in assay [9], in assay [10] and in [11] was “inactive” each time. In addition, in assay [12], the Potency result was “inactive”. Also, the outcome in assay [3] and in assay [13] was inactive. The max response in assay [20] is 5.65% (inactive) [middle of 4 runs].
